Reference: PubChem BioAssay
Active and inactive are the calls of the source.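 The calls were made as follows, unless noted: active = mean inhibition above 46.68%, the untreated control wells mean plus 3 SD; inactive = the rest.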

Legend:
[1] = target: Nuclear receptor coactivator 1 (Homo sapiens) (UniProt Q15788); test: SRC1 coactivator transcriptional activity inhibitors, confirmation, cell-based, luminescence, quadruplicate (AID 588820); details: HEK293 GAL4-SRC1 luciferase reporter, at 3.6 µM, stronger effect = higher value;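 also: 0% = DMSO wells and 100% = gossypol 36 µM treated wells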
Nuclear receptor coactivator 1 (Homo sapiens), sequence (Q15788 whole entry, looked up, the tested form may be a part): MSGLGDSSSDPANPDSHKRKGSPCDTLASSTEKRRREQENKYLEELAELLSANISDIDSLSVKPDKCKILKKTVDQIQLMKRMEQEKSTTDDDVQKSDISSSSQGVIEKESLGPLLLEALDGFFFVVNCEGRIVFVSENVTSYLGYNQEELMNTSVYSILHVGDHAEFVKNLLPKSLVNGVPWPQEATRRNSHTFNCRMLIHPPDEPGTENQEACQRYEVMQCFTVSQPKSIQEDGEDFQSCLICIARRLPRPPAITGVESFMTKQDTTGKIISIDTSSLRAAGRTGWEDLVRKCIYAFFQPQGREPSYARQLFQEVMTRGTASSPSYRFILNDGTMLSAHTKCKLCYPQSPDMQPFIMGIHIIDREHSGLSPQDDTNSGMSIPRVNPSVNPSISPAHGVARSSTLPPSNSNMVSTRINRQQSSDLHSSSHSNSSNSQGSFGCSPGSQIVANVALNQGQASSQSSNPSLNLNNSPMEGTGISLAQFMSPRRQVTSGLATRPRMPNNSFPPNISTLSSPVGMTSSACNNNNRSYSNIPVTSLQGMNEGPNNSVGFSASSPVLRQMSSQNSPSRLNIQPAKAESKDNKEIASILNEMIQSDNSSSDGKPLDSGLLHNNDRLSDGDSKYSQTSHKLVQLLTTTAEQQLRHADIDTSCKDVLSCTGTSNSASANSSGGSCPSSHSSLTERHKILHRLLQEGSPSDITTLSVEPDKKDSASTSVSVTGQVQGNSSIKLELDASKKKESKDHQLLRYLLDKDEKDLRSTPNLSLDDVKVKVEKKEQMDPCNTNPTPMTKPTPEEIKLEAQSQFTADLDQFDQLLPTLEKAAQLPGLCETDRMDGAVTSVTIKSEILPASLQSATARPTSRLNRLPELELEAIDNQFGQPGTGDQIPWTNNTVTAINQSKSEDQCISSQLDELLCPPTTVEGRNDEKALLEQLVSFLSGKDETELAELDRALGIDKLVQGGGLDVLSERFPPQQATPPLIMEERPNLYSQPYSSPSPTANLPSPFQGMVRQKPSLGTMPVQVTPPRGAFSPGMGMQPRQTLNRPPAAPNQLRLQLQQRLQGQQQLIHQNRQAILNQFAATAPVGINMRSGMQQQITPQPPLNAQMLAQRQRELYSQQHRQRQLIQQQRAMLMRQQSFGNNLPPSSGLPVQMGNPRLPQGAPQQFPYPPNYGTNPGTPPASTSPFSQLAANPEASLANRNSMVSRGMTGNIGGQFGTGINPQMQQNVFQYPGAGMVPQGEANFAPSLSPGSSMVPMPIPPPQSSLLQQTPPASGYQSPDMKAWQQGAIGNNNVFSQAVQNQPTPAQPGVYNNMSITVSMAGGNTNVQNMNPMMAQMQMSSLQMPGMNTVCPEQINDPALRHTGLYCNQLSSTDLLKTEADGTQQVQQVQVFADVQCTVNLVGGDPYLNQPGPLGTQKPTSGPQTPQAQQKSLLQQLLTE

[2] = VP16 transactivation inhibitors, counter-screen for SRC1 inhibitor project, cell-based, luminescence, high throughput (AID 588824; in the data active = inhibition above about 25%); details: cell-based VP16 transactivation luciferase luminescence; at 3.6 µM; stronger effect = higher value

SMILES | inhibition [1] | inhibition [2]
COc1cc(/C=C/C(=O)Nc2ccc3nc4n(c(=O)c3c2)CCCC4)cc(OC)c1OC | -22.6% (inactive) | -26.8% (inactive)
COc1ccccc1/C=N/NC(=O)CN(C1=NS(=O)(=O)c2ccccc21)c1ccccc1 | -2.78% (inactive) | 0.92% (inactive)
CN1CCN(C(=O)CCN2C(=O)/C(=C/c3cccc(Br)c3)SC2=S)CC1 | 10.7% (inactive) | 16.9% (inactive)
CC(C)(C)NC(=O)C1(C)CCC(=O)N1CCCn1ccnc1 (stereo not given) | 22.2% (inactive) | 16.9% (inactive)
O=C(Nc1ccc(Oc2ccccc2)cc1)c1csc([C@@H]2O[C@H](CO)[C@@H](O)[C@H]2O)n1 | -12.9% (inactive) | 19.7% (inactive)
CCN(CC)CCNC(=O)c1ccc(NC(=O)C2CCN(c3ncnc4sc(C)c(C)c34)CC2)cc1 | 24.3% (inactive) | 17.3% (inactive)
CCOC(=O)c1ccc(S(=O)(=O)N2CCN(C(C)=O)CC2)cc1 | -14.4% (inactive) | -6.09% (inactive)
CN1CCN(c2ccccc2/C=C2/C(=O)Nc3ccccc32)CC1 | -7.17% (inactive) | 10.8% (inactive)
O=C(Nc1ccccc1N1CCOCC1)c1ccc(N2CCOCC2)c([N+](=O)[O-])c1 | -19.5% (inactive) | -16.2% (inactive)
Cc1ccc(-c2c[n+]3c(n2-c2ccccc2)CCC3)cc1 | 10.5% (inactive) | 20.3% (inactive)
Cc1ccn(CC(=O)N/N=C/c2cc([N+](=O)[O-])ccc2O)n1 | 7.62% (inactive) | 9.09% (inactive)
COc1ccc2cc3c(N)nn(C(=O)c4cccc([N+](=O)[O-])c4)c3nc2c1 | 51.3% (active) | 36.1% (active)
O=C(Nc1nc(-c2ccccn2)cs1)c1cccc(S(=O)(=O)N2CCOCC2)c1 | 25% (inactive) | 20% (inactive)
O=C(NCCS(=O)(=O)N1CCN(c2cccc(Cl)c2)CC1)C1CC1 | -3.41% (inactive) | 18.9% (inactive)
C=CCn1c(Oc2ccccc2F)nc2c1c(=O)n(C)c(=O)n2C | 46.6% (inactive) | 23.6% (inactive)
COc1ccc(C(=O)Nc2ccc(-c3ccc(C)o3)cc2)cc1S(=O)(=O)N1CCOCC1 | -16.1% (inactive) | 22.2% (inactive)
CCCNC(=O)C1(C)CCCN(Cc2cccc(C#N)c2)C1 (stereo not given) | 36.4% (inactive) | 26% (active)
O=C(Cc1ccsc1)N1CCN(S(=O)(=O)c2cc(C(F)(F)F)cc(C(F)(F)F)c2)CC1 | -14.2% (inactive) | 0.11% (inactive)
Cc1cccnc1NC(=O)c1cccc(S(=O)(=O)NCc2ccccc2)c1 | -10.8% (inactive) | 3% (inactive)
CC(=O)c1ccc(S(=O)(=O)N2CCN(CCOc3ccc(Br)cc3)CC2)cc1 | 2.32% (inactive) | 25.4% (active)
CCOC(=O)c1[nH]c(C)c(C(=O)OCc2ccc(C)cc2)c1C | 4.43% (inactive) | 5.19% (inactive)
CCN1CCN(c2ccc(S(=O)(=O)N3CCOCC3)cc2NC(=O)c2cc(Cl)nc3ccccc23)CC1 | -18.2% (inactive) | 1.55% (inactive)
COc1ccc(OC)c(S(=O)(=O)N2CCN(c3ccccc3)CC2)c1 | -2.63% (inactive) | -1.07% (inactive)
Cc1ccc(N2CC(C(=O)N3CCC(C(=O)NCCCOC(C)C)CC3)CC2=O)cc1 (stereo not given) | -30.7% (inactive) | -8.26% (inactive)

SMILES | inhibition [1] | inhibition [2]
CN1c2ccccc2C2(C)CCCC3=Cc4cccc([N+](=O)[O-])c4OC312 (stereo not given) | -8.43% (inactive) | 11.1% (inactive)
CCN1CCN(c2ccc(S(=O)(=O)N3CCCCC3)cc2NC(=O)/C=C/c2cc(OC)ccc2OC)CC1 | -0.69% (inactive) | 7.17% (inactive)
O=C(Nc1ccc(OCC(F)(F)C(F)F)c(C(F)(F)F)c1)c1ccccc1O | -35.3% (inactive) | 6.93% (inactive)
C[n+]1c2n(c3ccccc31)N=C(c1ccc(Cl)cc1)CS2 | -20.3% (inactive) | 19.1% (inactive)
O=c1[nH]cnc2sc3c(c12)CCCCC3 | -0.67% (inactive) | -2.41% (inactive)
O=C1NC(=S)N/C1=C/c1ccc2c(c1)OCO2 | 10.2% (inactive) | 16.3% (inactive)
COc1ccc(CN2CCN(C(=O)c3cc(-c4cccnc4)nc4ccc(Cl)cc34)CC2)c(OC)c1OC | -29.8% (inactive) | -6.25% (inactive)
COc1ccc(Cl)cc1NC(=O)Nc1ccccc1C(N)=O | 9.1% (inactive) | 17.7% (inactive)
CCNc1nc(NCC)n2c(SCC(=O)Nc3ccccc3C(F)(F)F)nnc2n1 | -4.19% (inactive) | -1.57% (inactive)
O=C1N=C(N2CCCC2)S/C1=C\C=C\c1ccccc1 | -93.8% (inactive) | -50.3% (inactive)
Cc1c(C(=O)N2CCN(Cc3ccc4c(c3)OCO4)CC2)sc2ncnc(N3CCN(c4ccccc4)CC3)c12 | 11.3% (inactive) | 19.7% (inactive)
CC(C)C(=O)N1CCN(c2ccc(NC(=O)c3ccc4c(c3)OCCO4)cc2Cl)CC1 | -52.5% (inactive) | -6.57% (inactive)
C=C(C)c1cccc(C(C)(C)NC(=O)N(Cc2ccccc2)Cc2ccco2)c1 | -2.08% (inactive) | -0.46% (inactive)
CC1(C)CC(=O)c2sc(N)nc2C1 | -9.15% (inactive) | 0.81% (inactive)
Cc1ccccc1-n1nc(C)c2c1N=C1C(Cl)=CC(Cl)=CN1C2c1ccc(C(=O)O)cc1 (stereo not given) | -9.32% (inactive) | -14.1% (inactive)
O=C(O)CC1S/C(=N\N=C2CCCCCC2)N(c2ccccc2)C1=O (stereo not given) | -22.2% (inactive) | -9.41% (inactive)
CC(=O)Nc1ccc(NC(=O)C2Cc3c(-c4ccco4)ccnc3O2)cc1 (stereo not given) | 3.04% (inactive) | 8.12% (inactive)
Fc1cccc(Cl)c1Cn1nnc2c(NCc3ccncc3)ncnc21 | -0.7% (inactive) | 4.51% (inactive)
Cc1cccc(N2CCN(C(=O)CSc3nc4ccccc4nc3N3CC(C)OC(C)C3)CC2)c1C (stereo not given) | -26.1% (inactive) | 12.3% (inactive)
NS(=O)(=O)c1ccc(NC(=O)c2cccc3cc4ccccc4nc23)cc1 | -13.3% (inactive) | 9.91% (inactive)
CC(C)Oc1ccccc1NC(=O)CSc1nc2ccccc2c(=O)n1C | -5.84% (inactive) | 13.4% (inactive)
O=C1c2cccc(OCc3ccc(F)cc3)c2CCN1Cc1ccc(F)cc1 | 21.3% (inactive) | 33.4% (active)
CCOC(=O)c1ccc2c(c1)n(CC)c(/C=C/N(C)c1ccccc1)[n+]2CC | 29.7% (inactive) | 62.3% (active)
Cc1nn(Cc2cccc(F)c2)c(C)c1NC(=O)c1ccc(COc2ccccc2Cl)cc1 | 31.2% (inactive) | 46.7% (active)

SMILES | inhibition [1] | inhibition [2]
Cc1ccccc1NC(=S)NNC(=O)c1csc2c1CCC(C)C2 (stereo not given) | -45.9% (inactive) | -23% (inactive)
Cc1cn(Cc2ccccc2Cn2cc(C)c(=O)[nH]c2=O)c(=O)[nH]c1=O | -23.2% (inactive) | -5.61% (inactive)
Cc1ccc(Oc2ccccc2NC(=O)CSCC(=O)Nc2cc(C)on2)cc1 | 1.59% (inactive) | 16.1% (inactive)
COc1cccc(NC2=NC3(CCCCC3)N=C(N)N2)c1 | -9.2% (inactive) | 9.05% (inactive)
O=C1Nc2cc(C(=O)NCC3CCCO3)ccc2S/C1=C/c1ccccc1F (stereo not given) | -7.31% (inactive) | -5.02% (inactive)
CC(=C\c1ccccc1)/C=C1/SC(=S)N(CCC(=O)O)C1=O | -20.4% (inactive) | -5.15% (inactive)
CC(=O)NC(c1cccs1)c1cc(F)c2cccnc2c1O (stereo not given) | 14.3% (inactive) | 15.3% (inactive)
Cc1ccc(OCC(=O)NNC(=O)c2ccc3c(=O)n4c(nc3c2)CCC4)cc1 | -7.39% (inactive) | -3.2% (inactive)
CCC(C)OC(=O)C[N+](C)(C)CCOC1CC2CCC1(C)C2(C)C (stereo not given) | 5.52% (inactive) | 2.28% (inactive)
CC(C)OCCCn1c(=O)c2ccccc2n2c(CCC(=O)N3CCN(c4ccccn4)CC3)nnc12 | -22.8% (inactive) | -9.58% (inactive)
O=C1CSc2ccc(S(=O)(=O)NCc3ccccc3)cc2N1 | -4.74% (inactive) | -9.61% (inactive)
COc1cccc(C=NNC(=O)c2ccncc2)c1O | 7.89% (inactive) | 10.7% (inactive)
Cc1ccccc1N(C(=O)c1csnn1)C(C(=O)NC1CCCCC1)c1ccncc1 (stereo not given) | -16% (inactive) | -5.53% (inactive)
CCOC(=O)N1CCN(Cc2nc(Cc3cccc(C(F)(F)F)c3)no2)CC1 | -24.9% (inactive) | -12.2% (inactive)
CCOC(=O)CNC(c1ccccc1)c1cc(Br)ccc1NC(C)=O (stereo not given) | -0.66% (inactive) | 4.71% (inactive)
Fc1cccc(CSc2nnc3ccc(-c4ccncc4)nn23)c1 | 21.7% (inactive) | 9.73% (inactive)
COc1ccc(-c2ocnc2C(=O)NCc2nn(-c3ccccc3)nc2C)cc1 | -0.81% (inactive) | 15% (inactive)
Cc1c(O)ccc(/C(Cc2ccc3ccccc3n2)=N\N)c1O | -105% (inactive) | -61.3% (inactive)
O=C(Nc1ccc(Cl)c(Cl)c1)c1cccc(S(=O)(=O)NCc2cccnc2)c1 | 6.28% (inactive) | 25.9% (active)
O=C(c1ccc(Cl)c(Cl)c1)N1CCN(c2ccccn2)CC1 | -12.5% (inactive) | 7.01% (inactive)
O=C(NC1CCCC1)C(c1ccccc1)N(Cc1ccco1)C(=O)Cc1cccs1 (stereo not given) | 17.7% (inactive) | 31.5% (active)
Cc1cc(C)c(Nc2cc(S(=O)(=O)O)c(N)c3c2C(=O)c2ccccc2C3=O)c(C)c1 | 9.3% (inactive) | 8.52% (inactive)
